Measurements taken from PubChem BioAssay (NCATS).
Records with an inconclusive call do not appear. Activity calls are given as the source filed them. The call rests on the fitted dose curve; in most records, active means well fitted curve in the direction sought with a large enough effect; inconclusive means small, poorly fitted or top-dose-only effect, or another doubt; inactive means no such curve, though single readings can be large; an effect the other way counts as inactive or inconclusive.

Experiments:
HACAT = experiment: qHTS assay to identify novel small-molecules to repurpose for Merkel cell carcinoma treatment (AID 1296009); conditions: MCC and control cell lines, CellTiter-Glo viability, 72 h; at 44.8 µM (top of the series) unless noted; further: nearly all actives have a fitted effect of over 60% in size
Method in brief: (§1)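 Cells were incubated with compound for 72 hr at 37 degree celsius before CellTiter-Glo addition. Luminescence was normalized with no-cell wells as full cytotoxicity and DMSO as baseline.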

HEK293T [1] = experiment: as above; conditions: MCC and control cell lines, CellTiter-Glo viability, 72 h; at 44.8 µM (top of the series) unless noted
Method in brief: as §1

MCC-13 = experiment: as above; conditions: MCC and control cell lines, CellTiter-Glo viability, 72 h; series mostly up to 46 µM
Method in brief: as §1

MCC-26 = experiment: as above; conditions: MCC and control cell lines, CellTiter-Glo viability, 72 h; series mostly up to 46 µM
Method in brief: as §1

MKL-1 = experiment: as above; conditions: MCC and control cell lines, CellTiter-Glo viability, 72 h; series mostly up to 46 µM
Method in brief: as §1

MKL-2 = experiment: as above; conditions: MCC and control cell lines, CellTiter-Glo viability, 72 h; series mostly up to 46 µM
Method in brief: as §1

UISO = experiment: as above; conditions: MCC and control cell lines, CellTiter-Glo viability, 72 h; series mostly up to 46 µM
Method in brief: as §1

WaGa = experiment: as above; conditions: MCC and control cell lines, CellTiter-Glo viability, 72 h; series mostly up to 46 µM
Method in brief: as §1

C33A = experiment: Primary qHTS to identify gynecologic anti-cancer compounds using libraries of approved drugs and bioactive compounds (AID 1345084); conditions: Gynecologic cancer cell panel viability, ATPlite luminescence, 48 h; series mostly up to 57.5 µM; further: nearly all actives have a fitted effect of over 55% in size; further: potency means the concentration at half of the fitted maximal effect
Method in brief: (§2)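 Cell viability after 48 h drug treatment, ATPlite luminescence readout; five doses.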

CAOV3 = experiment: as above; conditions: Gynecologic cancer cell panel viability, ATPlite luminescence, 48 h; series mostly up to 57.5 µM
Method in brief: as §2

CASKI = experiment: as above; conditions: Gynecologic cancer cell panel viability, ATPlite luminescence, 48 h; series mostly up to 57.5 µM
Method in brief: as §2

Es-2 = experiment: as above; conditions: Gynecologic cancer cell panel viability, ATPlite luminescence, 48 h; series mostly up to 57.5 µM
Method in brief: as §2

HeLa = experiment: as above; conditions: Gynecologic cancer cell panel viability, ATPlite luminescence, 48 h; series mostly up to 57.5 µM
Method in brief: as §2

Hek293T [2] = experiment: as above; conditions: Gynecologic cancer cell panel viability, ATPlite luminescence, 48 h, control line for the selectivity index; series mostly up to 57.5 µM
Method in brief: as §2

JEG-3 = experiment: as above; conditions: Gynecologic cancer cell panel viability, ATPlite luminescence, 48 h; series mostly up to 57.5 µM
Method in brief: as §2

OV90 = experiment: as above; conditions: Gynecologic cancer cell panel viability, ATPlite luminescence, 48 h; series mostly up to 57.5 µM
Method in brief: as §2

PA-1 = experiment: as above; conditions: Gynecologic cancer cell panel viability, ATPlite luminescence, 48 h; series mostly up to 57.5 µM
Method in brief: as §2

SKOV3 = experiment: as above; conditions: Gynecologic cancer cell panel viability, ATPlite luminescence, 48 h; series mostly up to 57.5 µM
Method in brief: as §2

Tov-21-G = experiment: as above; conditions: Gynecologic cancer cell panel viability, ATPlite luminescence, 48 h; series mostly up to 57.5 µM
Method in brief: as §2

NIH3T3 = experiment: qHTS assay to identify novel small-molecules to repurpose for Merkel cell carcinoma treatment (AID 1296009); conditions: MCC and control cell lines, CellTiter-Glo viability, 72 h; at 44.8 µM (top of the series) unless noted; further: nearly all actives have a fitted effect of over 60% in size
Method in brief: as §1

Measured: Potency

OC1(c2ccc(Cl)cc2)CCNCC1
not listed: NIH3T3
inactive: all other assays above

CC(C)(C)C(=O)OCOC(=O)C1N2C(=O)CC2S(=O)(=O)C1(C)C (configuration not stated)
not listed: NIH3T3
inactive: all other assays above

O=C(O)/C=C(\CC(=O)O)C(=O)O
inactive: all assays above

CC(C)(C)c1nnc(NS(=O)(=O)c2ccccc2)s1
not listed: NIH3T3
inactive: all other assays above

Cc1cccc(C)c1NC(=O)c1cc(S(N)(=O)=O)c(Cl)cc1O
not listed: CAOV3 | NIH3T3
inactive: all other assays above

Cc1ccc(C(C)OC(=O)C2(C)CCC(C(=O)O)C2(C)C)cc1 (configuration not stated)
inactive: all assays above

Cc1ccc(-c2ccccc2C#N)cc1
not listed: NIH3T3
inactive: all other assays above

O=C(CCOCCOCCOCCOCCC(=O)Nc1c(I)cc(I)c(C(=O)O)c1I)Nc1c(I)cc(I)c(C(=O)O)c1I
not listed: CAOV3 | NIH3T3
inactive: all other assays above

CC(NC(CCc1ccccc1)C(=O)O)C(=O)N1C(=O)N(C)CC1C(=O)O (configuration not stated)
not listed: SKOV3 | NIH3T3
inactive: all other assays above

CC(=O)O[C@@H]1CC2C3CCc4cc(OC(=O)c5ccccc5)ccc4C3CCC2(C)[C@H]1OC(C)=O (some centres not stated)
not listed: NIH3T3
inactive: all other assays above

CC1(C)OC(=O)Nc2ccc(Br)cc21
active: HeLa 10 µM
not listed: CAOV3 | NIH3T3
inactive: all other assays above

CC(CC(C#N)(c1ccccc1)C(C)C)N(C)C (configuration not stated)
inactive: all assays above

COc1ccc(CCC(C)=O)cc1
not listed: CAOV3
inactive: all other assays above

CCN(CC)CC(=O)Oc1ccc(NC(C)=O)cc1
inactive: all assays above

Cc1cc(O)c(C)c(C)c1O
not listed: UISO
inactive: all other assays above

O=C(C1CCCCC1)N1CC(=O)N2CCCc3ccccc3C2C1 (configuration not stated)
inactive: all assays above

COC(=O)/C=C(/C)N
inactive: all assays above

CCOC(=O)C(O)c1ccccc1 (configuration not stated)
not listed: NIH3T3
inactive: all other assays above

CC(=O)c1ccc(O)c(C(N)=O)c1
inactive: all assays above

CCN(CC)C(=O)C1CN2CCc3cc(OC)c(OC)cc3C2CC1OC(C)=O (configuration not stated)
not listed: NIH3T3
inactive: all other assays above

COC(=O)c1cc(Cl)ccc1OC
inactive: all assays above

O=C(O)[C@H](O)[C@@H](O)[C@H](O[C@@H]1O[C@H](CO)[C@H](O)[C@H](O)[C@H]1O)[C@H](O)CO
not listed: SKOV3 | NIH3T3
inactive: all other assays above

Oc1ccccc1-c1nnco1
not listed: CAOV3 | NIH3T3
inactive: all other assays above

O=C(c1ccco1)N1CCNCC1
not listed: OV90 | NIH3T3
inactive: all other assays above

O=C(Oc1ccccc1)c1ccccc1O
not listed: NIH3T3
inactive: all other assays above

CC(C)NC(=O)c1ccc(C=O)cc1
not listed: NIH3T3
inactive: all other assays above

O=C(O)CCCC[P+](c1ccccc1)(c1ccccc1)c1ccccc1
not listed: NIH3T3
inactive: all other assays above

Cc1ccc2ccc(Cl)cc2n1
not listed: SKOV3 | NIH3T3
inactive: all other assays above

CC(=O)OCC(=O)[C@@]1(O)[C@H](OC(C)=O)C[C@H]2[C@@H]3CCC4=CC(=O)C=C[C@]4(C)[C@@]3(F)[C@@H](O)C[C@@]21C
inactive: all assays above
